The values below come from PubChem BioAssay (NCI).

Compounds without any hit were thinned out: in the full panel of roughly 83,000, 20% have a hit.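 How to read the values: 0–100, growth inhibition (40 = 60% inhibited); 0, no net growth; -100 to 0, cell death (-40 = 40% of starting cells died; -100 = all dead).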 Values without a mark were called inactive. Activity calls are given as the source filed them. How the source made its calls: active means growth percent below 10; inactive means the rest.

This test deals with 786-0 renal. Nature of the test: NCI-60 one-dose screen, 48 h (100 = growth as untreated, 0 = no growth, -100 = all killed). To be noted: 10 µM unless noted.
Take `O=C(/C=C/c1ccc(Cl)cc1)c1ccc(NC(=O)N2CCN(c3cc4c(cc3F)c(=O)c(C(=O)O)cn4C3CC3)CC2)cc1`: the growth is 86.5%.

As to `O=C(/C=C(/C=C/c1csc2ccccc12)OB(F)F)/C=C/c1csc2ccccc12`, the growth was -2.14% (active).

As to `CN1CCN(C(=O)[C@]23CCC(C)(C)C[C@H]2C2=CC[C@@H]4[C@@]5(C)C/C(=C/c6cccnc6)C(=O)C(C)(C)[C@@H]5CC[C@@]4(C)[C@]2(C)CC3)CC1`, the growth is 73.7%.

Regarding `CC1=CCC(OC(=O)C(C)(O)CCC(O)(C(=O)OC2(C)C=CC(O)(C(C)C)CC2)C(C)C)(C(C)C)CC1` (stereo not drawn), the growth is 100%.

As to `NC1=NN=C(N)C1=Cc1cc2ccccc2n2nnnc12`, the growth was 93.9%.

Take `COc1ccc(NC(N)=NCCCOc2ccc(F)cc2)cc1`: the growth is 89.1%.

For the molecule `O=C1c2ccc3c4c(ccc(c24)C(=O)N1CCCNCc1ccccc1)C(=O)N(CCCNCc1ccccc1)C3=O`, the growth is -46.3% (active).

Turning to `O=C(NCCNc1nccc(-c2c(-c3cccc(F)c3)nc3sccn23)n1)c1ccc(Cl)cc1`, the growth was 54.6%.

For the molecule `C=C1C(=O)O[C@H]2[C@H]1CC/C(COC(=O)NCCc1c[nH]c3ccc(OC)cc13)=C\CC[C@@]1(C)O[C@@H]21`, the growth is -35.4% (active).

For `COc1cc(CC(=O)c2ccc(O)c(OC)c2)ccc1O`, the growth is 104%.

`CCN(CC)c1ccc(/C=N/NC(=O)CSc2nc3ccccc3c(=O)n2CCc2ccc(S(N)(=O)=O)cc2)c(O)c1`: the growth is 49.5%.

Consider `Cc1ccc(-n2c3c(c(-c4ccccc4)c2-c2ccccc2)C2=NCCN2C=N3)cc1`, for which the growth is 95%.

Consider `CN1CCN(C(=O)[C@]23CCC(C)(C)C[C@H]2C2=CC[C@@H]4[C@@]5(C)C/C(=C/c6ccncc6)C(=O)C(C)(C)[C@@H]5CC[C@@]4(C)[C@]2(C)CC3)CC1`, for which the growth is 67.2%.

`C=C(C)[C@@H]1CC[C@]2(C(=O)N3CCN(C)CC3)CC[C@]3(C)[C@H](CC[C@@H]4[C@@]5(C)C/C(=C/c6cccnc6)C(=O)C(C)(C)[C@@H]5CC[C@]43C)[C@@H]12`: the growth was 75.7%.

For `N/C(=N\C(N)=N\c1nc2ccccc2s1)c1cccc(Cl)c1`, the growth is 94.4%.

Take `CCOC(=O)Nc1ccc(-c2ccc3c(c2)NC(=O)/C3=C\c2ccc[nH]2)cc1`: the growth is 108%.

As to `CCNC(=O)Oc1ccc(/C(=C(\C)c2ccccc2)c2ccc(OCCN(CC)CC)cc2)cc1`, the growth is 66.3%.

Turning to `CCOC(=O)/C(C#N)=C1/NNC(=Nc2cccnc2)S1`, the growth is 98%.

For the molecule `COc1cccc(-c2nc3occn3c2-c2ccnc(NCCCNS(=O)(=O)c3ccc(C(F)(F)F)cc3)n2)c1`, the growth is 86.8%.

With `CC(=O)Nc1ccc(-n2cnc3cc(-c4ccc(OCCN5CCCCC5)cc4)ccc32)cc1`, the growth was -40.9% (active).

Consider `Cn1ccnc1C(=O)/C=C/c1ccc(CC(=O)Nc2ccc(Cl)cc2)cc1`, for which the growth was 11.3%.

For `C=CCN1C(=O)/C(=C/C(=O)OC)S/C1=N\NC(=O)c1cc2ccc1/C=C\c1ccc(cc1)/C=C\2`, the growth is 91.2%.

As for `COc1ccc(/C=C(\C#N)n2nc3cccc(F)c3n2)cc1`, the growth is 96.6%.

With `N/C(=N\C(N)=N\c1nc2ccccc2s1)c1cnccn1`, the growth was 23.4%.

Consider `Cc1c(C(=O)NCCC(=O)NO)sc2ncnc(Nc3ccc(NC(=O)Nc4cccc(C(F)(F)F)c4)cc3)c12`, for which the growth was 116%.

Regarding `O=C(Nc1ccc(-c2ccc3c(c2)NC(=O)/C3=C\c2ccc[nH]2)cc1)NC1CC1`, the growth is 110%.

Consider `S=c1cc(S)c2cc(Br)ccc2[nH]1`, for which the growth was 104%.

As to `CCCCOc1ccc(/C=N/Nc2cc(C)nc3ccc(Br)cc23)cc1`, the growth was -83.7% (active).

Regarding `N/C(=N\C(N)=N\c1nc2ccccc2s1)c1ccnc(Br)c1`, the growth is 32.2%.

For the molecule `COc1cc(NC(C)CCCNC(=O)CCC(=O)NCCCNCCCCCCCCNCCCNC(=O)CCC(=O)NCCCC(C)Nc2cc(OC)cc3cccnc23)c2ncccc2c1` (stereo not drawn), the growth is 92.6%.

For the molecule `COc1cc2nc(-c3ccc(C(F)(F)F)cc3)cc(OCCCN3CCOCC3)c2cc1OC`, the growth was 21.5%.

For the molecule `O=C(Cn1c[n+](CC(=O)c2ccc(-c3ccccc3)cc2)c2ccccc21)Nc1cccc2cccnc12`, the growth was 44.4%.

`CC(Oc1ccc(C(=O)O)cc1C(F)(F)F)c1ccc(Oc2ccccc2)cn1` (stereo not drawn): the growth was 99.4%.
